Consider 40 compounds from PubChem BioAssay (NCATS).

Results filed as inconclusive are left out. Values without a mark were called inactive. Active and inactive are the calls of the source. Calls come from the whole dose curve; as a rule, active = well fitted cell-killing curve with a large enough effect; inconclusive = small, poorly fitted or top-dose-only effect, or effect the other way; inactive = no such curve, though single readings can be large or run the other way.
Potency is the fitted concentration of half-maximal effect.

The experiment is described as follows: Quantitative High-Throughput drug screen in 47 multiple myeloma cell lines against the NCATS MIPE library collection: KMM1_JCRB cell viability assay (AID 1918960). Note: nearly all actives have a fitted effect of over 30% in size. To be noted: KMM1 myeloma viability, CellTiter-Glo ATP luminescence, 48 h; series mostly up to 45.8 µM; viability (% of DMSO): at the top concentration. The text has this:
PI: Beverly A. Mock Ph.D.
Laboratory of Cancer Biology and Genetics,
Center for Cancer Research, National Cancer Institute,
National Institute of Health, Bethesda, Maryland
Drug resistance and disease progression are common in multiple myeloma (MM) patients, underscoring the need for new therapeutic combinations. […] We hypothesized that effective combinations would reduce MYC expression and enhance p16 activity. […] These preclinical data identify potentially useful drug combinations for evaluation in drug-resistant MM and reveal potential mechanisms of combined drug sensitivity.
Described herein is the primary MIPE qHTS used to cherrypick compounds. Validated compounds were then further tested for potential synergistic activiy.
[1] Peat TJ, Gaikwad SM, Dubois W, Gyabaah-Kessie N, Zhang S, Gorjifard S, Phyo Z, Andres M, Hughitt VK, Simpson RM, Miller MA, Girvin AT, Taylor A, Williams D, D'Antonio N, Zhang Y, Rajagopalan A, Flietner E, Wilson K, Zhang X, Shinn P, Klumpp-Thomas C, McKnight C, Itkin Z, Chen L, Kazandijian D, Zhang J, Michalowski AM, Simmons JK, Keats J, Thomas CJ, Mock BA. Drug combinations identified by high-throughput screening promote cell cycle transition and upregulate Smad pathways in myeloma. Cancer Lett. 2023 Aug 1;568:216284. doi: 10.1016/j.canlet.2023.216284. Epub 2023 Jun 24. PMID: 37356470; PMCID: PMC10408729.
SEQUENCE No. (e.g., 1, 2, 3, etc.); […] (e.g., Cells, Incubation, Reagent, etc.); VALUE and DESCRIPTION.
1; Cells; 5 uL; white, solid bottom 1536-well Greiner assay plate.
2; Compounds; 23 nL; Kalypsis pin tool (Wako USA) equipped with a 1536-well pin head to transfer to the assay plates.
3; Incubation; 48 hours; 37C incubation.
4; Reagent;5uL; CellTiter Glo (Promega).
5; Detector; 425V; Luminescence; Viewlux PerkinElmer.
NOTES (numbers refer to Sequence numbers above)
1. The cell-based screening methods employed in this study were like those previously published. Briefly, the corresponding myeloma cell lines were screened in 1,536-well plates with 500 cells, 5-uL per well for inhibition of cell viability (assessed by measuring ATP levels with CellTiterGlo).
2. NCATS MIPE 4.0 library of approved and investigational drugs were added using the Kalypsis pin tool. Wells treated with DMSO only for 100% viability and media only cells for 0% viability were used as controls.
3. The assay plates were covered and incubated for 48 hours in a 37C, 5% CO2 incubator with controlled humidity.
4. After 48 hours, CellTilter-GloTM luminescent substrate mix (Promega) reagent was added to the assay plate and plates we incubated for 5 min at room temperature.
5. Signal was measured as median relative luminescence units on a ViewLux (PerkinElmer) multiplate reader.
[1] Heske CM, Davis MI, Baumgart JT, Wilson K, Gormally MV, Chen L, Zhang X, Ceribelli M, Duveau DY, Guha R, Ferrer M, Arnaldez FI, Ji J, Tran HL, Zhang Y, Mendoza A, Helman LJ, Thomas CJ. Matrix Screen Identifies Synergistic Combination of PARP Inhibitors and Nicotinamide Phosphoribosyltransferase (NAMPT) Inhibitors in Ewing Sarcoma. Clin Cancer Res. 2017 Dec 1;23(23):7301-7311. doi: 10.1158/1078-0432.CCR-17-1121. Epub 2017 Sep 12. PMID: 28899971; PMCID: PMC6636827.
`Fc1ccc(CNc2ncnc3ccc(F)cc23)cc1`: the Potency was 4.18 µM (active).

With `NC1(C(=O)N[C@@H](CCO)c2ccc(Cl)cc2)CCN(c2ncnc3[nH]ccc23)CC1`, the Potency is 0.118 µM (active).

In the case of `CN(C)CCOc1ccc(C(=C(CCCl)c2ccccc2)c2ccccc2)cc1`, the “viability (% of DMSO)” value is 77.7%.

Regarding `C[C@H]1O[C@@H](n2cc(F)c(=O)[nH]c2=O)[C@H](O)[C@H]1O`, the Potency is 5.26 µM (active).

With `COc1cc2nc(-c3cc(F)ccc3O)nc(N[C@@H]3CNC[C@@H]3C(C)(C)O)c2cc1OC`, the Potency is 4.18 µM (active).

As to `NC(=O)c1nnn(Cc2cc(Cl)c(C(=O)c3ccc(Cl)cc3)c(Cl)c2)c1N`, the Potency is 5.9 µM (active).

Consider `O=c1[nH]nc(OCCCc2ccc(Cl)cc2)c(NCc2cccnc2)c1Br`, for which the Potency was 18.7 µM (active).

For the compound `C[C@H]1COC2=C1C(=O)C(=O)c1c2ccc2c1CCCC2(C)C`, the “viability (% of DMSO)” value is 77.6%.

Consider `CCCCn1c(=O)n(Cc2ccccc2F)c(=O)c2[nH]c(Cc3ccc(NC(C)=O)cc3)nc21`, for which the “viability (% of DMSO)” value is 87.1%.

`CCc1cccc(CC)c1NC(=O)N1Cc2[nH]nc(NC(=O)c3ccc(N4CCN(C)CC4)cc3)c2C1`: the Potency was 7.43 µM (active).

As to `CC1(C)OC2CC3C4CC(F)C5=CC(=O)C=CC5(C)C4C(O)CC3(C)[C@]2(C(=O)CO)O1` (stereo not given in full), the Potency is 0.0235 µM (active).

As for `OC(c1cc(C(F)(F)F)nc2c(C(F)(F)F)cccc12)C1CCCCN1` (stereo not given), the Potency is 20.9 µM (active).

Consider `CC(=O)O[C@]1(C(C)=O)CC[C@H]2[C@@H]3C=C(Cl)C4=CC(=O)[C@@H]5C[C@H]5[C@]4(C)[C@@H]3CC[C@@]21C`, for which the Potency is 18.7 µM (active).

On to `O=C(O)c1nc(=O)[nH]c(=O)[nH]1`, for which the “viability (% of DMSO)” value was 81.3% [at 23.2 µM].

For the compound `O=C(O)Cc1cccc(OCCCN(Cc2cccc(C(F)(F)F)c2Cl)CC(c2ccccc2)c2ccccc2)c1`, the “viability (% of DMSO)” value was 111%.

As for `Cc1nc(NC(=O)N2CCC[C@@H]2C(N)=O)sc1-c1csc(C(C)(C)C)n1`, the Potency was 1.05 µM (active).

Regarding `CC1=C(CC(=O)O)c2cc(F)ccc2C1=Cc1ccc(S(C)=O)cc1` (stereo not given), the Potency was 20.9 µM (active).

Turning to `CC=C(C(=CC)c1ccc(O)cc1)c1ccc(O)cc1`, the Potency was 20.9 µM (active).

As for `CC(C)=CCCC(C)=CCCC(C)=CCCC(C)=CCCC(C)=CCCC(C)=CCCC(C)=CCCC(C)=CCCC(C)=CCO`, the “viability (% of DMSO)” value is 111%.

`CC(=O)OCC(=O)[C@@]1(O)CC[C@H]2[C@@H]3CCC4=CC(=O)C=C[C@]4(C)[C@@H]3[C@@H](O)C[C@@]21C`: the “viability (% of DMSO)” value is 96.4%.

`N#Cc1ccc(Oc2ccc3c(c2)COB3O)cc1`: the Potency is 16.6 µM (active).

Turning to `CC(C)C[C@@H](C(=O)N[C@H](C(=O)OC1CCCC1)c1ccccc1)[C@H](O)C(=O)NO`, the Potency is 4.18 µM (active).

Regarding `C[C@]12CC[C@@H]3c4ccc(O)cc4CC[C@H]3[C@H]1[C@@H](O)[C@@H](O)[C@H]2O`, the “viability (% of DMSO)” value is 118%.

On to `O=C(O)C1=CC(O)C(O)[C@H](O)C1` (stereo not given in full), for which the “viability (% of DMSO)” value was 104%.

As to `CC(C)(OCc1nn(Cc2ccccc2)c2ccccc12)C(=O)O`, the “viability (% of DMSO)” value is 114%.

Consider `OC[C@H]1O[C@@H](OCCc2ccc(O)cc2)[C@H](O)[C@@H](O)[C@H]1O`, for which the “viability (% of DMSO)” value is 98.2%.

`OC1CCC(Nc2ncc3nc(Nc4c(F)cc(F)cc4F)n([C@@H]4CCOC4)c3n2)CC1` (stereo not given in full): the Potency is 11.8 µM (active).

For the compound `Cn1c(=O)c(-c2c(Cl)cccc2Cl)cc2cnc(Nc3cccc(C(=O)O)c3)nc21`, the Potency was 0.209 µM (active).

In the case of `CC1(C)C(N(O)C(=O)Nc2ccc(Cl)cc2)N(c2ccc(Cl)cc2)C(=O)N1CC(=O)NN=CC=Cc1ccc([N+](=O)[O-])o1` (stereo not given), the “viability (% of DMSO)” value was 93.9%.

Turning to `CC(C)[C@H](O)C(=O)N[C@@H](C)C(=O)N[C@@H]1C(=O)N(C)CCc2ccccc21`, the “viability (% of DMSO)” value was 88.1%.

`NC(=O)c1ccc(N(C(N)=O)c2c(F)cccc2F)nc1-c1ccc(F)cc1F`: the “viability (% of DMSO)” value was 85.2%.

As for `C[C@@H]1CCO[C@H]2Cn3cc(C(=O)NCc4ccc(F)cc4F)c(=O)c(O)c3C(=O)N12`, the “viability (% of DMSO)” value is 109%.

For the compound `CCOC(=O)[C@H]1O[C@H]1C(=O)N[C@@H](CC(C)C)C(=O)NCCC(C)C`, the “viability (% of DMSO)” value is 106%.

`Nc1ncnc2c1c(-c1cccc(OCc3ccccc3)c1)cn2C1CC(CN2CCC2)C1` (stereo not given): the Potency is 0.372 µM (active).

`CCCCC[C@H](O)C=C[C@H]1[C@H](O)CC(=O)[C@H]1CC=CCCCC(=O)O`: the “viability (% of DMSO)” value is 126%.

On to `NCC1CCC(C(=O)O)CC1` (stereo not given), for which the “viability (% of DMSO)” value was 107%.

`CC(=O)Nc1cccc(-n2c(=O)n(C3CC3)c(=O)c3c(Nc4ccc(I)cc4F)n(C)c(=O)c(C)c32)c1`: the Potency was 0.0935 µM (active).

`O=C(c1ccc(F)c(F)c1Nc1ccc(I)cc1F)N1CC(O)([C@H]2CCCCN2)C1`: the Potency is 11.8 µM (active).

For the compound `C=C1[C@H](n2cnc3c(=O)[nH]c(N)nc32)C[C@H](O)[C@H]1CO`, the Potency is 18.7 µM (active).

With `Cc1cccc(-c2[nH]c(C(C)(C)C)nc2-c2ccc3c(c2)OCO3)n1`, the Potency was 3.72 µM (active).
